From PubChem BioAssay
Compounds with a hit are over-represented: about 2.7% of the library has one in this group of screens.
Nrf2 ARE act: Nrf2 pathway activation | AREc32 ARE-luciferase reporter (MCF7-derived line), luminescence, 24 h | AID 624171 | actives 0.31% (n = 410,000) | Potency, µM (titrated, usually from 46.1 µM), without a hit: at the top dose activation, usual class: activators; further: potency means the concentration at half of the fitted maximal effect; % of control where 0% means no effect; nearly all actives have a fitted effect of over 65% in size
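Luminescent ARE reporter assay in AREc32_Fluc cells: overnight plating at 37 deg C, 24 hr compound incubation, Steady-Glo added, 30 min RT before reading.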
ALOX12 inh: ALOX12 (human) lipoxygenase inhibition; actives 1.1% (n = 580,000); P18054; AID 1671190; purified 12hLO, xylenol orange hydroperoxide absorbance; Potency, µM (doses to about 108 µM), for inactives: at the top dose activity change, negative = inhibition, most hits filed as inhibitors; further: potency means the concentration at half of the fitted maximal effect; on the % scale 0 is the no-effect control and ±100 the full control effect
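Hydroperoxide product was detected by ferrous iron/xylenol orange as the 573 to 405 nm absorbance ratio. Arachidonic acid at 40 uM (final) was turned over for 30 min at room temperature by 150 nM human 12hLO, pH 7.0 Hepes buffer, after 15 min compound preincubation.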
A549 viability: A549 cytotoxicity, counter-screen for Nrf2 inhibitors. Potency, µM (highest dose often 46 µM), for inactives: top-dose activity change, negative = cytotoxicity, most hits filed as inhibitors. A549 ARE-Fluc cells, CellTiter-Fluor viability, 18-24 h. actives 0.16% (n = 390,000); further: potency means the concentration at half of the fitted maximal effect; on the % scale 0 is the no-effect control and ±100 the full control effect
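A549 ARE-Fluc cells in 5% FBS OPTI-MEM, 5000 cells/well, rested 2 h then exposed to compounds in concentration-response for 18-24 h at 37 °C. Viability by CellTiter-Fluor fluorescence (Ex 405/Em 525) after 30 min; luciferase luminescence (BugLite, 15 min, RT) read afterwards.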
Nrf2 block: blocks Nrf2 signaling | actives 2.1% (n = 360,000) | A549 ARE-Fluc reporter, luciferase luminescence, 18-24 h | Potency, µM (series often up to 46 µM), inactives show at the top dose activity change, negative = inhibition, most hits filed as inhibitors; further: potency means the concentration at half of the fitted maximal effect; on the % scale 0 is the no-effect control and ±100 the full control effect; nearly all actives have a fitted effect of over 60% in size
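A549 ARE_Fluc cells (5000/well, 5% FBS OPTI-MEM) pre-incubated 2 h, then treated with compounds 18-24 h at 37C/5% CO2 in concentration-response. CellTiter-Fluor viability read first; BugLite luciferase luminescence after 15 min at room temperature gives Nrf2 activity.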
LDHA block: inhibitors of human lactate dehydrogenase A. P00338. purified LDHA, NADH/diaphorase-resazurin fluorescence; hits give low values. activity change, % (values are at about 110 or 230 µM). actives 0.15% (n = 480,000). AID 1347041; in the data active means activity change below about -30%; inconclusive means mostly about -25% to -30%;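 further: plate controls were DMSO wells for no effect and wells without enzyme for full effect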
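Human LDH5 (2 nM) was incubated with 0.06 mM NADH and 0.2 mM pyruvate for 5 min at room temperature in Tris pH 7.4. Remaining NADH was coupled through diaphorase/resazurin, and resorufin fluorescence was read at 0 and 20 min.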
IDH1 R132H inh: blocks human mutant IDH1 R132H enzyme | AID 602179 | Potency, µM (top dose mostly 76.6 µM), inactives show at the highest dose activity change, negative = inhibition, hits mostly inhibitors | O75874 | actives 0.093% (n = 390,000) | IDH1-R132H enzyme, NADPH consumption, diaphorase/resazurin fluorescence; further: potency means the concentration at half of the fitted maximal effect; on the % scale 0 is the no-effect control and ±100 the full control effect; nearly all actives have a fitted effect of over 65% in size
Target sequence (O75874 whole entry R132H, stated change not applied): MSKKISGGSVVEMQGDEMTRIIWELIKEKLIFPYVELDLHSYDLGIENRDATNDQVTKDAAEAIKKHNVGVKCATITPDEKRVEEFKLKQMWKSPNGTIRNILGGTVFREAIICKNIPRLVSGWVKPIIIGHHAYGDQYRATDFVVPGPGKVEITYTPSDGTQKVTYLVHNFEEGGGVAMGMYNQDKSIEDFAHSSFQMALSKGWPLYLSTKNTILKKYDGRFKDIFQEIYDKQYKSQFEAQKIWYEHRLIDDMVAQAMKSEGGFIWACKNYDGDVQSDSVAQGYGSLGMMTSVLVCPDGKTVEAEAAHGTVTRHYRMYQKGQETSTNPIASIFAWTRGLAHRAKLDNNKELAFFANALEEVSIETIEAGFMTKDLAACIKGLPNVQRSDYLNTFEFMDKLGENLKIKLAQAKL
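IDH1-R132H (0.5 ug/mL dispensed) in pH 7.5 Tris buffer was preincubated 30 min with compound, then given a substrate mix of 0.016 mM NADPH and 2 mM alpha-KG for 80 min at room temperature; remaining NADPH was read by diaphorase/resazurin fluorescence.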
Starred values were filed as active, the others as inactive; [ ] = another dose, or the depositor's remark. Unless noted, the call rests on the fitted dose curve; in most records, active means well fitted curve in the direction sought with a large enough effect; inconclusive means small, poorly fitted or top-dose-only effect, or another doubt; inactive means no such curve, though single readings can be large; an effect the other way counts as inactive or inconclusive.

CC(=O)Nc1ccc(-c2csc(Nc3ccc(O)c(C(=O)O)c3)n2)cc1 was read as ALOX12 inh 40µM* and LDHA block 1.
CCNc1nc(SCC(=O)N2CCC2)nc2ccccc12 was read as ALOX12 inh 25% and LDHA block 6.
Screening O=C(OCc1ccc(Br)cc1)c1cnccn1 returned ALOX12 inh -26% and LDHA block 0.
For COc1cc(Cl)ccc1-c1cccc(CCOc2cnc3c(ccn3CC(=O)O)c2)c1 the results were ALOX12 inh -21%[176 µM].
`C#Cc1cccc(NC(=O)CCc2ccccc2O)c1` gave ALOX12 inh 9% and LDHA block 7.
`Cc1ccc(S(=O)(=O)N2CCC(n3cnnc3-c3ccccc3)CC2)c(C)c1` gave ALOX12 inh 0%.
Screening O=C(NC(=S)Nc1ccc2c(c1)OCCO2)c1cccc2ccccc12 returned Nrf2 ARE act 0%, ALOX12 inh 16µM*, A549 viability -5%, Nrf2 block inconclusive, LDHA block -11 and IDH1 R132H inh 7%.
For Cc1ccc(-c2cc(C(=O)N3CC(C)CC(C)C3)c3ccccc3n2)o1 (stereo not given) the results were Nrf2 ARE act 6%, ALOX12 inh 35µM*, A549 viability -18%, Nrf2 block -20%, LDHA block 0 and IDH1 R132H inh 4%.
Screening COc1ccc(CN2CCN(Cc3ccco3)CC2)cc1 returned Nrf2 ARE act 0%, ALOX12 inh inconclusive, A549 viability -2%, Nrf2 block 1%, LDHA block -25 and IDH1 R132H inh 12%.
COc1cccc(C(=O)Nc2sc3c(c2C(=O)O)CCCC3)c1 was read as Nrf2 ARE act 0%, ALOX12 inh inconclusive, A549 viability inconclusive, Nrf2 block 5.8µM*, LDHA block -9 and IDH1 R132H inh 33%.
CC(=O)c1c(C)n(-c2cccc3ccccc23)c2ccc(O)cc12 was read as ALOX12 inh 3% and LDHA block -11.
`O=C(Nc1ccccc1F)c1ccc(-c2cccc([N+](=O)[O-])c2)o1` gave Nrf2 ARE act 1.4µM*, ALOX12 inh -3%, A549 viability -1%, Nrf2 block inconclusive, LDHA block -1 and IDH1 R132H inh 4%.
`Nc1nccnc1C(=O)NCCNC(=O)c1ccc(Cl)c(Cl)c1` gave ALOX12 inh inconclusive and LDHA block 14.
`COc1cc(OC)cc(-c2noc(-c3ccc(CSCc4ccccc4F)o3)n2)c1` gave ALOX12 inh -18% and LDHA block 3.
Screening N#Cc1ccc(/C=C/C(=O)c2cccc(N3CCOCC3)c2)cc1 returned ALOX12 inh inconclusive and LDHA block -3.
COc1ccc(-n2c(C)cc(C(=O)COC(=O)c3ccc(O)cc3O)c2C)cc1 was read as Nrf2 ARE act -1%, ALOX12 inh -9%, A549 viability inconclusive, Nrf2 block 13µM*, LDHA block 2 and IDH1 R132H inh -2%.
Screening Cc1nc2c(-c3ccc(Cl)cc3)c(C)[nH]n2c(=O)c1Cc1ccccc1 returned Nrf2 ARE act 3%, ALOX12 inh 2%, A549 viability inconclusive, Nrf2 block 15µM*, LDHA block -8 and IDH1 R132H inh -1%.
For COc1ccc(Br)cc1Cn1nnc(C(=O)Nc2ccc(C)cc2C)c1N the results were Nrf2 ARE act 0%, ALOX12 inh -4%, A549 viability -25%, Nrf2 block 16µM*, LDHA block 5 and IDH1 R132H inh 7%.
For Clc1ccc(CON/C=N/c2ncnc3sccc23)cc1 the results were Nrf2 ARE act 0%, ALOX12 inh inconclusive, A549 viability -11%, Nrf2 block 21µM*, LDHA block -5 and IDH1 R132H inh -1%.
COc1ccc(C2CC(=O)Nc3c2c(=O)nc(SCc2ccccc2)n3C)cc1Br (stereo not given) was read as ALOX12 inh inconclusive and LDHA block 6.
Screening Cc1nc2cc(NC(C)C(=O)Nc3ccc(Cl)cc3Cl)ccc2o1 (stereo not given) returned ALOX12 inh inconclusive and LDHA block 101.
COc1ccc(CCNC(=O)COc2ccc(S(=O)(=O)NCC(C)C)cc2Cl)cc1OC was read as Nrf2 ARE act -1%, ALOX12 inh 3%, A549 viability -15%, Nrf2 block 21µM*, LDHA block -4 and IDH1 R132H inh 0%.
O=C(/C=C/c1ccco1)NCc1ccc(F)cc1 was read as Nrf2 ARE act inconclusive, ALOX12 inh 32µM*, A549 viability 10%, Nrf2 block inconclusive, LDHA block 6 and IDH1 R132H inh 3%.
Screening CSc1ccc(NC(=O)/C=C/c2cccs2)cc1 returned ALOX12 inh 9% and LDHA block -3.
CCCCn1c(SCC(=O)Nc2ccc(C(C)=O)cc2)nc2c(-c3ccccc3)c[nH]c2c1=O was read as ALOX12 inh 5% and LDHA block 5.
`O=C1OC(c2ccc3ccccc3c2O)(c2ccc3ccccc3c2O)c2ccccc21` gave Nrf2 ARE act 3%, ALOX12 inh 6.3µM*, A549 viability inconclusive, Nrf2 block inconclusive, LDHA block 45 and IDH1 R132H inh 19%.
Screening CN1CCN(C(=O)c2cc(-c3ccc(F)cc3)nc3ccccc23)CC1 returned ALOX12 inh -24% and LDHA block -11.
For CCn1c(SCCC(=O)Nc2ccccc2)nnc1-c1ccc(OC)cc1 the results were Nrf2 ARE act -1%, ALOX12 inh -1%, A549 viability -7%, Nrf2 block -6%, LDHA block -11 and IDH1 R132H inh -1%.
COc1ccc(C(=O)C2CCN(C(=S)NCCc3ccc(OC)c(OC)c3)CC2)cc1 was read as Nrf2 ARE act 7%, ALOX12 inh -28%, A549 viability -24%, Nrf2 block 16µM*, LDHA block 1 and IDH1 R132H inh 8%.
`CN(C)CCN1CCN(C2CN(Cc3cn(Cc4cccc(C(F)(F)F)c4)nn3)S(=O)(=O)C2)CC1` (stereo not given) gave Nrf2 ARE act 0%, ALOX12 inh inconclusive and LDHA block 5.
